For some of these results: Entries with a potency or affinity are not part of this list. Active and inactive are the calls of the source.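 Rule for the calls, unless noted: active = calcium signal cut by more than 3 SD below the full-agonist control yet still positive, in both repeats and the earlier primary screen; inactive = the rest.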
Tests used:
[1] = system: TRPC4 beta (transient receptor potential cation channel C4), mouse; test: TRPC4 cation channel opening, retest – cell-based, Fluo4 calcium, HEK293 TRPC4beta/mu-opioid, duplicates, 10 µM, confirmation (AID 2426;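 active = fluorescence ratio normalized to control raised more than 50% in primary screen plus both repeat runs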); settings: Fluo4 calcium fluorescence, at 10 µM; active compounds read high
[2] = system: transient receptor potential cation channel C4 beta (TRPC4), mouse; test: TRPC4 cation channel opening, second retest – cell-based, second round, Fluo4, HEK293 TRPC4beta/mu-opioid, 1 µM, confirmation (AID 2461;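 active = primary screen active and over 50% activation in each of two duplicate runs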); settings: Fluo4 calcium fluorescence, at 1 µM; active compounds read high
[3] = system: TRPC4 (transient receptor potential cation channel C4 beta), mouse; test: potentiation of DAMGO EC20 TRPC4 response – cell-based, second round, Fluo-4, HEK293 TRPC4beta/mu-opioid, 1 µM, confirmation (AID 2554;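 active = primary screen hit whose fluorescence ratio, in both repeats, exceeds the weak agonist control mean by 3 SD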); settings: DAMGO EC20, Fluo-4 calcium flux, at 1 µM; active compounds read high
[4] = system: TRPC4 beta (transient receptor potential cation channel C4), mouse; test: potentiation of DAMGO EC20 TRPC4 response – cell-based, Fluo-4, HEK293 TRPC4beta/mu-opioid, confirmation (AID 2555;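 active = primary screen hit whose calcium fluorescence ratio, in both repeats, exceeds the weak agonist control mean by 3 SD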); settings: DAMGO EC20, Fluo-4 calcium flux, at 10 µM; active compounds read high
[5] = molecular target: Short transient receptor potential channel 4 (Mus musculus) (UniProt Q9QUQ5); test: blockers of DAMGO-evoked TRPC4 calcium flux – cell-based, Fluo4, HEK293 TRPC4beta/mu-opioid, confirmation (AID 2636); settings: at 10 µM; active compounds read high
[6] = molecular target: Short transient receptor potential channel 4 (Mus musculus) (UniProt Q9QUQ5); test: blockers of DAMGO-evoked TRPC4 calcium flux – cell-based, second round, Fluo4, HEK293 TRPC4beta/mu-opioid, 1 µM, confirmation (AID 2637;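 active = calcium signal ratio cut to more than 3 SD under the fully stimulated control mean yet still positive, in both repeats and the primary screen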;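 for inhibition: percent of integrated ratio relative to wells lacking test compound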); settings: at 1 µM; active compounds read high
[7] = molecular target: Short transient receptor potential channel 4 (Mus musculus) (UniProt Q9QUQ5); test: calcium entry via TRPC4 opening agents – cell-based, HEK293 TRPC4/mu-opioid, Fluo-4 calcium, dose response (AID 434937;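 active = primary screen activator hit with a dose response curve and TRPC4 channel activation at any tested dose; inactive = no activation, no dose response, or not a primary hit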)
[8] = molecular target: Short transient receptor potential channel 4 (Mus musculus) (UniProt Q9QUQ5); test: potentiation of DAMGO-evoked TRPC4 calcium signal – cell-based, HEK293 TRPC4/mu-opioid, Fluo-4 calcium, EC20 DAMGO, dose response (AID 434941;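 active = earlier screen potentiator hit that boosts the TRPC4 ion channel at some dose, with a dose response; inactive = no potentiation, no dose response, or not a prior hit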;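 note: calcium entry triggered by an EC20 dose of DAMGO at the co-expressed mu-opioid receptor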)
[9] = molecular target: Short transient receptor potential channel 6 (Mus musculus) (UniProt Q61143); test: TRPC6 blockade by TRPC4 inhibitor hits – cell-based, HEK293, membrane potential dye, duplicate, selectivity assay for TRPC4 inhibitor project, confirmation (AID 434948;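 active = active in primary screen and both duplicates, each dropping signal beyond three positive-control SD with fluorescence still positive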); settings: HEK293 TRPC6, membrane potential dye fluorescence, at 10 µM, stimulated with maximal-effect acetylcholine; active compounds read high
[10] = molecular target: Short transient receptor potential channel 6 (Mus musculus) (UniProt Q61143); test: TRPC6 opening by TRPC4 activator hits – cell-based, HEK293, membrane potential dye, duplicate, selectivity assay for TRPC4 activator project, confirmation (AID 434950;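 active = membrane potential signal rise above negative control mean plus 3 SD in both duplicates, also active in the earlier TRPC4 screen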); settings: HEK293 TRPC6, membrane potential fluorescence, at 10 µM; activation: active compounds read high; outcome: activation
[11] = molecular target: Short transient receptor potential channel 6 (Mus musculus) (UniProt Q61143); test: positive modulators of mouse TRPC6 channel – HEK293 cells, membrane potential dye, duplicate, selectivity assay for TRPC4 potentiator project, confirmation (AID 434952;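 active = compound raising the membrane signal above positive-control mean plus 3 SD in both repeats, and a primary screen hit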); settings: HEK293 TRPC6, membrane potential dye fluorescence, at 10 µM, maximal acetylcholine added after compound; active compounds read high
[12] = molecular target: Short transient receptor potential channel 4 (Mus musculus) (UniProt Q9QUQ5); test: calcium flux activators in TRPC4/5HT1a cells, counter-screen for TRPC4 activator project, cell-based, second counter screen, HEK293 TRPC4/5HT1a, Fluo-4 (AID 434977;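 active = calcium signal rise above buffer-control mean plus 5 SD in both duplicates, and also a hit in the primary screen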); settings: Fluo-4 calcium flux, at 10 µM; active compounds read high
[13] = serotonin-gated TRPC4 signal block – cell-based, second counter screen, HEK293 TRPC4/5HT1a, Fluo-4, counter-screen for TRPC4 inhibitor project, confirmation (AID 434978;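 active = primary screen active whose calcium signal fell more than 3 SD beyond the full-serotonin control mean in both duplicate plates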;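 for outcome: serotonin given first at submaximal then at maximal dose after compound preincubation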); settings: Fluo-4 calcium flux, at 10 µM, serotonin added to trigger calcium flux; active compounds read high
[14] = system: TRPC4 (mouse), co-expressed with 5HT1a in HEK293; test: enhancement of serotonin-evoked TRPC4 response – cell-based, second counter screen, HEK293 TRPC4/5HT1a, Fluo-4, counter-screen for TRPC4 potentiator project, confirmation (AID 434979;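 active = signal rise over 3 SD above mean of control wells given weak agonist, in both repeats and first screen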); settings: Fluo-4 calcium flux, at 10 µM, serotonin added at its EC20 dose; active compounds read high
[15] = nonspecific calcium rise without TRPC4 – cell-based, HEK293 mu-opioid receptor line, counter-screen for TRPC4 activator project, confirmation (AID 449723;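 active = hit in primary screen, with calcium signal over 5 SD above buffer well mean in both duplicates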;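 note: counter screen cells carry the mu-opioid receptor alone and lack TRPC4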); settings: HEK293 mu-opioid cells, Fluo-4 calcium fluorescence, at 10 µM; active compounds read high
[16] = nonspecific potentiation of DAMGO calcium response – cell-based, HEK293 mu-opioid receptor line, counter-screen for TRPC4 allosteric potentiator project, confirmation (AID 449724;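 active = calcium signal rise more than 3 SD above the low-dose agonist control mean, in both duplicate plates and the primary screen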); settings: HEK293 mu-opioid receptor cells, Fluo-4 calcium flux, at 10 µM, compound added before EC20 DAMGO stimulus; active compounds read high

Measured: inhibition

Sequence of Short transient receptor potential channel 4 (Mus musculus) (Q9QUQ5 whole entry, looked up): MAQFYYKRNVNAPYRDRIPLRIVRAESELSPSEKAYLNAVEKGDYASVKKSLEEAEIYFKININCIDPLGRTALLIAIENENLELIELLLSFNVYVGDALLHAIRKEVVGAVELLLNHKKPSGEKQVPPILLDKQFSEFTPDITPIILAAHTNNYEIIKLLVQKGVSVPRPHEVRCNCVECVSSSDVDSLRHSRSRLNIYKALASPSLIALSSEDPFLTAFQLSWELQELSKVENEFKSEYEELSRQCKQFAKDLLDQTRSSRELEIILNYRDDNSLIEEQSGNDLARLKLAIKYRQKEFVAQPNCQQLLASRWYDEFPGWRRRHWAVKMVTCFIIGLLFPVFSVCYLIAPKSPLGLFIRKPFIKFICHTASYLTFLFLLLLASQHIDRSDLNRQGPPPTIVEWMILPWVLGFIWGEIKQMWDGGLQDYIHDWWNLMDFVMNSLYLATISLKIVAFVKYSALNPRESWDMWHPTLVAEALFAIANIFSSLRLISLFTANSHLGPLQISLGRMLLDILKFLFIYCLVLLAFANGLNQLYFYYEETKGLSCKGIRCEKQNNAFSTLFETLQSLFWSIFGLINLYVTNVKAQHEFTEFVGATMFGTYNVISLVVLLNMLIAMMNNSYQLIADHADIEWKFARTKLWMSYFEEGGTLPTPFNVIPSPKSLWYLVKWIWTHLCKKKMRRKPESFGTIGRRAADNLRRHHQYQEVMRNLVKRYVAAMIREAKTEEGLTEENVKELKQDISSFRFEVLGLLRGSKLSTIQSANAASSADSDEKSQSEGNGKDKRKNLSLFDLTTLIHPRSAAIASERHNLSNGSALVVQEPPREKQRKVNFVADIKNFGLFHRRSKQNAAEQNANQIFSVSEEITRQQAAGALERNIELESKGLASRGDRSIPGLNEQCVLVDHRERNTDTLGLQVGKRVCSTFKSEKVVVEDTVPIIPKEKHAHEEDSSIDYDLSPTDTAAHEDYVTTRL
Sequence of Short transient receptor potential channel 6 (Mus musculus) (Q61143 whole entry, looked up): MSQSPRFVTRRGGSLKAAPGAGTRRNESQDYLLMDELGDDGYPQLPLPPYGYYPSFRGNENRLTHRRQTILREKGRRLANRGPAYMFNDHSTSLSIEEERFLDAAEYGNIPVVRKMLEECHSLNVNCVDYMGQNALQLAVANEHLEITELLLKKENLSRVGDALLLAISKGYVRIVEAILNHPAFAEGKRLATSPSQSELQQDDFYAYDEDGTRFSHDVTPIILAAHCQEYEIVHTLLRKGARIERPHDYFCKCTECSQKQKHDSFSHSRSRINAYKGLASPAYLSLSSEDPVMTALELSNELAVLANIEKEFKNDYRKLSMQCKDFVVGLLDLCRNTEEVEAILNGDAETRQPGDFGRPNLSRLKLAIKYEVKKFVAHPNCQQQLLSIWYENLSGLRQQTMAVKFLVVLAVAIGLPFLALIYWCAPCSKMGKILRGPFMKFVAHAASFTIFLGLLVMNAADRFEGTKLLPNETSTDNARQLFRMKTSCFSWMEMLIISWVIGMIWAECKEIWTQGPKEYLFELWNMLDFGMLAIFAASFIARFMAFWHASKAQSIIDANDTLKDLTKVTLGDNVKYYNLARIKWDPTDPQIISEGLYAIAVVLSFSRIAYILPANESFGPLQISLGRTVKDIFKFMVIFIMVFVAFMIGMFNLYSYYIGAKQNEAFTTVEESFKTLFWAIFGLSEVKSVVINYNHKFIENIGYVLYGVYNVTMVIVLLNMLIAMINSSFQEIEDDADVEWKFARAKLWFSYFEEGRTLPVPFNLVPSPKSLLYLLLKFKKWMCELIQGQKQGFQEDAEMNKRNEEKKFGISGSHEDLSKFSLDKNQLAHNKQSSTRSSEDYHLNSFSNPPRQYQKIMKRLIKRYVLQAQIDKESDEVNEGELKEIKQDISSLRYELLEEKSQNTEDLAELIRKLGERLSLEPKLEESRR

CC(OC(=O)CNC(=O)c1ccccc1F)C(=O)Nc1nc(-c2ccccc2)cs1 (stereo unspecified)
active: [5] 78% | [13] 44.3%
inactive: all other assays above

c1ccc2c(c1)nnn2-c1ncnc2sc3c(c12)CCCC3
active: [5] 71% | [13] 21.8%
inactive: all other assays above

CCOC(=O)C1(Cc2cccc(OC)c2)CCN(Cc2ccc(OC)c(O)c2)CC1
inactive: all assays above

Cc1c(CN2CCC(n3nccc3NC(=O)CCc3ccccc3)CC2)cnn1C
active: [5] 94% | [6] 68%
inactive: all other assays above

CN(C)CCCN(C(=O)c1ccc(S(=O)(=O)N2CCCC2)cc1)c1nc2c(F)cc(F)cc2s1
active: [5] 68%
inactive: all other assays above

Cc1nc(N2CCN(c3ccccn3)CC2)c2c(C)c(C(=O)N3CCN(c4ccc(F)cc4)CC3)sc2n1
active: [5] 99% | [6] 48%
inactive: all other assays above

COc1cccc(CNC(=O)CCC2CCCN(Cc3cc(Cl)ccc3O)C2)c1 (stereo unspecified)
active: [5] 93% | [13] 29%
inactive: all other assays above

C=CCc1ccccc1OCC(O)CN1CCN(c2ccccc2OC)CC1 (stereo unspecified)
active: [5] 68% | [13] 13.1%
inactive: all other assays above

COc1ccc(C2=NN(C(=O)c3ccccc3)C(c3ccc(OC)c(OC)c3)C2)c(O)c1 (stereo unspecified)
active: [5] 66%
inactive: all other assays above

N#Cc1c(N2CCCCC2)nc(N)c2c(N)nc3c(c12)CC(c1ccccc1)O3 (stereo unspecified)
active: [5] 87% | [6] 49% | [13] 31.5%
inactive: all other assays above

COc1ccccc1CNCc1ccc(OC)c2ccccc12
active: [5] 96% | [13] 31%
inactive: all other assays above

COc1ccc(NC(=O)c2c[nH]n3c(=O)cc(C4CCN(C(=O)OC(C)(C)C)CC4)nc23)cc1Cl
active: [5] 86% | [6] 41% | [13] 40.1%
inactive: all other assays above

CC(OCC(O)CN(C)CCOc1ccccc1)c1ccc(Cl)cc1 (stereo unspecified)
active: [5] 94% | [6] 44% | [13] 22.2%
inactive: all other assays above

OCC1(Cc2ccccc2)CCN(Cc2ccc(C(F)(F)F)cc2)CC1
active: [5] 91% | [13] 23.3%
inactive: all other assays above

Cn1cc(-c2nc3ccccc3[nH]2)c2ccccc21
active: [5] 99% | [6] 49% | [9] 5.5% | [13] 41.1%
inactive: all other assays above

CCOc1cc(CNC2CCCC2)cc(Cl)c1OCc1ccccc1
active: [5] 76% | [13] 33%
inactive: all other assays above

CCOC(=O)C1CCN(CC(O)COc2ccc(C(C)(C)C)cc2)CC1 (stereo unspecified)
active: [13] 41.5%
inactive: all other assays above

Cc1ccc(Oc2ccccc2/C=N/O)cc1
active: [5] 89% | [13] 10.1%
inactive: all other assays above

CCC1C=C(c2ccccc2)C=CN=C1N(CC)CC (stereo unspecified)
active: [5] 93% | [13] 26.5%
inactive: all other assays above

C/C(CC(=O)N(C(C)C)C(C)C)=N\NC(=O)COc1ccc(Cl)cc1Cl
active: [5] 83%
inactive: all other assays above

COc1ccc(CN(C(=O)c2snc(C(N)=O)c2N)C(CC(C)C)C(=O)NC2CCCCC2)cc1 (stereo unspecified)
active: [5] 82% | [13] 30.8%
inactive: all other assays above

Clc1ccc(-c2csc3ncnc(NCCN4CCOCC4)c23)cc1
active: [5] 79% | [6] 50% | [13] 38%
inactive: all other assays above

CSCCNC(=O)c1ccc(OC2CCN(CCc3ccccc3)CC2)cc1
active: [6] 65%
inactive: all other assays above

O=C(OC1C2CCC1C1CN(CCc3ccccc3)CC12)c1ccccc1 (stereo unspecified)
active: [6] 44%
inactive: all other assays above

O=C(COc1ccc(F)cc1)c1c(O)cc(O)cc1O
active: [5] 84% | [13] 36.3%
inactive: all other assays above

Cc1cc([N+](=O)[O-])ccc1NCc1ccccc1
active: [5] 97% | [6] 44%
inactive: all other assays above

O=C(c1cccc(C(=O)N2CCN(c3ccc(F)cc3)CC2)c1)N1CCN(c2ccc(F)cc2)CC1
active: [5] 88% | [6] 53% | [13] 42%
inactive: all other assays above

C=CCN(CC(O)c1cccc([N+](=O)[O-])c1)C(C)CCc1ccccc1 (stereo unspecified)
active: [5] 79% | [13] 25.6%
inactive: all other assays above

COc1ccc(C(CNc2ccc(C(F)(F)F)cn2)N(C)C)cc1OC (stereo unspecified)
active: [6] 69%
inactive: all other assays above

OC1(c2ccc(F)cc2)CCN(Cc2ccccc2)C1 (stereo unspecified)
active: [5] 98% | [6] 55% | [13] 18.4%
inactive: all other assays above

COc1ccc(O)c(C(=O)c2cnc3c(c2)c(=O)[nH]c(=O)n3C)c1
active: [5] 92% | [6] 63% | [13] 20%
inactive: all other assays above

— PubChem BioAssay
